ATXN2 expr inh: reduces ATXN2 reporter expression in HEK-293 cells; HEK-293 ATXN2-luciferase reporter, luminescence, 24 h; hit rate 0.72% among 360,000; Potency, µM (highest dose often 57 µM), without a hit: top-dose activity change, negative = inhibition, actives largely listed as inhibitors; note: % is set by controls: 0 for no effect and ±100 for the full control effect; nearly all actives have a fitted effect of over 55% in size
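qHTS (up to 57 uM final) was run with 24 h compound exposure of reporter cells at 37 °C. Each well was multiplexed: SteadyGlo luminescence measured ATXN2-luciferase expression after a fluorogenic Gly-Phe-AFC viability readout (25 uM final).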
TGFb inhibitor: blocks TGF-b signaling | HepG2 CAGA-GFP TGF-b/SMAD3 reporter, GFP fluorescence, 18 h; TGF-beta stimulated, 500 pg/mL final | hit rate 1.2% among 410,000 | Potency, µM (series often up to 46.1 µM), for inactives: at the top dose activity, negative = inhibition, hits mostly inhibitors | AID 588855; note: % is set by controls: 0 for no effect and ±100 for the full control effect; nearly all actives have a fitted effect of over 65% in size
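TGF-beta reporter screen: HEPG2 CAGA-GFP, 1% FBS, 500 pg/mL TGF-beta final, 18 h; per-cell GFP summed per well; curves fitted and categorized by class.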
S2 tox: reduces viability in counter-screen for ATXN expression inhibitors. S2 cells (HEK-293 line with an ATXN2-luciferase reporter) viability, CellTiter-Fluor protease fluorescence, 24 h. Potency, µM (highest dose often 56.7 µM), most hits filed as cytotoxic. hit rate 0.49% among 400,000. AID 651635; note: nearly all actives have a fitted effect of over 40% in size
HepG2 tox-1: HepG2 cytotoxicity, counter-screen for TGF-b inhibitors; hit rate 0.76% among 410,000; Potency, µM (top dose mostly 46.1 µM), without a hit: at the highest dose activity change, negative = cytotoxicity, usual class: cytotoxic; HepG2 CAGA-GFP viability, ATP luminescence, 18 h
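CellTiter-Glo luminescence gave cytotoxicity after 18 hours at 37 degrees C. The cells were HepG2 CAGA-GFP in 1% FBS DMEM, stimulated with 500 pg/mL TGF-beta after compound addition. %Activity was normalised to no-cell wells (complete cell-killing) and DMSO (no toxicity), and curves were fitted and classified.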
HT1080-NT tox: kills 2HG-producing HT-1080-NT fibrosarcoma cells; Potency, µM (doses to about 46.1 µM), inactives show top-dose activity, negative = less viability, most hits filed as cytotoxic; HT-1080-NT fibrosarcoma viability, CellTiter-Glo ATP luminescence, 48 h; hit rate 1.6% among 360,000;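 note: NT is the 2HG producing partner of a matched IDH1 knockdown line; 0% = DMSO-treated cells and -100% = media-only wells without cells; nearly all actives have a fitted effect of over 55% in size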
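Fibrosarcoma NT cells, 750 per well in 5% FBS RPMI, were exposed to compound for 48 hours. Viability: CellTiter-Glo luminescence.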
HT1080 IDH1KD tx: kills HT-1080 cells with IDH1 knockdown. Potency, µM (highest dose often 46.1 µM), for inactives: at the highest dose activity, negative = toxicity, most hits filed as cytotoxic. HT-1080 IDH1 knockdown viability, ATP luminescence, 48 h. hit rate 2% among 360,000;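 note: 0% = DMSO wells and -100% = cell-free medium wells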
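Knockdown cells (IDH1KD HT-1080) received compounds 2 h after plating at 750 cells/well and were kept 48 h at 37 °C in 5% FBS RPMI. A CellTiter-Glo luminescence read gave % activity for curve fitting.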
TGFb confirm: confirmation of TGF-b signaling inhibitors in HepG2 reporter cells; shares compounds with TGFb inhibitor; HepG2 CAGA-GFP TGF-b reporter, GFP fluorescence, 18 h; cells stimulated with TGF-beta, 500 pg/mL; Potency, µM (series often up to 46.1 µM), inactives show at the highest dose activity, negative = inhibition, usual class: inhibitors; hit rate 63% among 1,600; AID 720534; note: % is set by controls: 0 for no effect and ±100 for the full control effect; nearly all actives have a fitted effect of over 65% in size
HepG2 tox-2: counter-screen for TGF-b inhibitors: cytotoxicity in HepG2 cells | hit rate 27% among 1,600 | Potency, µM (titrated, usually from 46.1 µM), for the others: at the top dose activity, negative = cytotoxicity, most hits filed as inhibitors | HepG2 CAGA-GFP viability, ATP luminescence, 18 h; cells stimulated with TGF-beta, 500 pg/mL | shares compounds with TGFb inhibitor; note: % is set by controls: 0 for no effect and ±100 for the full control effect; nearly all actives have a fitted effect of over 70% in size
TGFb CCL64 inh: blocks TGF-b signaling in CCL64 reporter cells; shares compounds with TGFb inhibitor; CCL64 CAGA-GFP reporter, TGF-b stimulated, GFP fluorescence, 18 h; Potency, µM (doses to about 46.1 µM), for the others: at the highest dose activity, negative = inhibition, hits mostly inhibitors; hit rate 41% among 1,600; AID 720536; note: nearly all actives have a fitted effect of over 65% in size
TGFb COP inh: blocks TGF-b signaling in HepG2 COP reporter; shares compounds with TGFb inhibitor; HepG2 COP-GFP TGF-b reporter, GFP fluorescence, 18 h; cells stimulated by added recombinant TGF-beta; Potency, µM (series often up to 46.1 µM), for the others: top-dose activity, negative = inhibition, most hits filed as inhibitors; hit rate 3% among 1,600; note: nearly all actives have a fitted effect of over 70% in size
The depositor's hits bear a star; i = inactive; u = inconclusive; x = no result shown. The list is not random: actives were taken first. Their share in the collection is about 3.8%. Calls come from the whole dose curve; as a rule, active = well fitted curve in the direction sought with a large enough effect; inconclusive = small, poorly fitted or top-dose-only effect, or another doubt; inactive = no such curve, though single readings can be large; an effect the other way counts as inactive or inconclusive. Potency is the fitted concentration of half-maximal effect.

SMILES	ATXN2 expr inh	TGFb inhibitor	S2 tox	HepG2 tox-1	HT1080-NT tox	HT1080 IDH1KD tx	TGFb confirm	HepG2 tox-2	TGFb CCL64 inh	TGFb COP inh
COc1cccc(CNC(=O)c2c(OC)cc(=O)n3c2CCN(C(=O)C2CC24CCCCC4)CC3)c1 (configuration not stated)	x	x	i	x	x	x	x	x	x	x
C[C@@H]1CN(Cc2ccc3c(c2)CN(Cc2cccn2-c2ccc(Cl)cn2)CCO3)C[C@H](C)O1	x	x	i	x	x	x	x	x	x	x
Oc1ccc(C[C@H]2CNC(=S)N2CC2CCCN2C[C@H](Cc2ccc(O)cc2)N2C[C@H](Cc3ccccc3)N(CC3CCCCCC3)C2=S)cc1 (some centres not stated)	-27%	7.9µM*	i	-8%	-11%	-22%	6.5µM*	-8%	10µM*	10%
c1ccc(CNc2nc(NCCc3ccncc3)c3sccc3n2)cc1	0%	2.2µM*	u	-43%	u	u	1.5µM*	7.3µM*	4.6µM*	34%
CC(=O)Nc1ccc2c(c1)-c1ccc(F)cc1C2	-19%	10µM*	i	-8%	0%	-2%	u	u	0%	71%
COc1ccc(NC(=O)C2Cc3c(-c4ccccc4Oc4ccccc4)ccnc3O2)cc1OC (configuration not stated)	u	u	u	-15%	u	u	x	x	x	x
CN(CC(=O)N1CCN(Cc2ccccc2)CC1)C(=O)Cc1cccc2ccccc12	-15%	14µM*	u	-8%	7%	0%	u	-16%	2%	-3%
CCc1ccc(CN(C)C(=O)c2cc(COc3cccc4cnccc34)on2)cc1	x	10µM*	i	-38%	u	15µM*	u	u	u	29%
COC(=O)c1cc(NC(=O)c2cccc(F)c2)cc(C(=O)OC)c1	-3%	-2%	i	-10%	1%	-1%	x	x	x	x
COc1ccc(C(=O)/C(C#N)=N/Nc2cccc([N+](=O)[O-])c2)cc1	x	10µM*	11µM*	-19%	u	23µM*	5.2µM*	u	8.2µM*	46%
CC(C)C[C@@H](CN1CCCC1CN1C(=S)NC[C@@H]1Cc1ccc(O)cc1)N1C[C@H](Cc2ccc(O)cc2)N(CCc2ccccc2)C1=S (some centres not stated)	u	5.6µM*	28µM*	6.3µM*	u	u	15µM*	u	8.2µM*	-3%
Cn1cnc(S(=O)(=O)N2CCCC(C(=O)NCc3ccc(F)cc3)C2)c1 (configuration not stated)	x	1%	x	-2%	x	x	x	x	x	x
Cc1cccc(CS(=O)(=O)c2ncc(Cl)c(C(=O)Nc3c(C)cccc3C)n2)c1	-18%	6.3µM*	u	10µM*	u	15µM*	4.6µM*	9.2µM*	4.6µM*	u
CCOC(=O)c1[nH]c2ccccc2c1NC(=O)c1cc(OCC)c(OCC)c(OCC)c1	-21%	-24%	i	-22%	x	x	x	x	x	x
COc1ccc(-c2ccc(C(=O)Nc3cccc(NS(C)(=O)=O)c3)c3occc23)c(C)c1	u	16µM*	u	-21%	u	u	10µM*	u	23µM*	35%
Cc1ccc(NC(=O)c2cc(S(=O)(=O)N(C)C)ccc2N2CCCC2)cc1F	0%	10µM*	i	-1%	-14%	-26%	13µM*	-15%	18µM*	-11%
COc1cccc(Nc2nc(C(C)N)cs2)n1 (configuration not stated)	u	10%	i	-34%	u	-8%	x	x	x	x
COc1ccc(-c2[nH]ncc2CN2CCC(O)(c3ccc(Cl)cc3)CC2)cc1	-38%	6.3µM*	i	-29%	u	u	u	u	9.2µM*	87%
Cc1cc2c(c(-c3ccc(Cl)cc3)c1)OC(CNC(=O)CCC(=O)N(C)C)C2 (configuration not stated)	x	x	i	x	x	x	x	x	x	x
O=C(CCNc1cccc(F)c1)c1cccc([N+](=O)[O-])c1	-12%	13µM*	i	10%	u	u	10µM*	u	u	3%
Nc1ncnc2c1ncn2[C@@H]1O[C@H](C(=O)NCc2ccc(OC(F)(F)F)cc2)[C@@H](O)[C@H]1O	16%	u	i	-29%	-1%	-14%	u	-15%	-15%	-1%
Cc1ccc(Cn2nnc3c(=O)[nH]c(C4CCN(S(=O)(=O)c5cc(C)ccc5C)CC4)nc32)cc1	-3%	16µM*	i	-24%	u	u	21µM*	-19%	u	36%
CCCCN(CC)C(=O)CSc1nc2n[nH]c(C)c2c(=N)n1-c1cccc(C)c1	x	7.1µM*	u	-30%	-25%	-23%	u	-18%	u	11%
CCOC(=O)C1=C(C)N=c2s/c(=C\c3ccc(O)c([N+](=O)[O-])c3)c(=O)n2C1c1ccccc1OC (configuration not stated)	u	-2%	u	0%	u	-4%	x	x	x	x
COc1cccc(NS(=O)(=O)c2ccc3[nH]cc(C(=O)N(C)C4CCCCC4)c(=O)c3c2)c1	x	u	x	7%	x	x	x	x	x	x
COc1ccc(-c2csc(Nc3ccc(Oc4ccccc4)cc3)n2)cc1	u	11µM*	u	-16%	u	13µM*	7.3µM*	-14%	7%	5%

Bioassay records: PubChem, National Center for Advancing Translational Sciences (NCATS)
